The supplement of paper PMC7695840
Where a name gives a salt, the structure may show the parent alone.

Assays:
[1] = system: Staphylococcus aureus MW2 delta-mecA (mecA-); experiment: normalized GFP fluorescence (growth of mecA- strain) (fraction of control range); higher = more growth of mecA- strain; settings: compound concentration: 150 uM; cefoxitin: subinhibitory; fluorescent label: GFP
How it was run: (§1)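 S. aureus MW2 cells, pre-induced, were used as a 1:1 mix of a DsRed strain carrying the gene and a GFP strain lacking it, in LB with a subinhibitory antibiotic dose set each day. At 5 µL/well they were placed onto 150 μM compound (1.5% DMSO) in 1536-well plates, one replicate, and kept unshaken for 20 h at 37 °C, 90% humidity. After DsRed (540/590) and GFP (485/520) reads scaled per plate to single-strain control medians, plates with high untreated ratios and rows with DsRed/GFP >10 were excluded.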

[2] = system: Staphylococcus aureus MW2 (mecA+); experiment: normalized DsRed fluorescence (growth of mecA+ strain) (fraction of control range); higher = more growth of mecA+ strain; settings: compound concentration: 150 uM; cefoxitin: subinhibitory; fluorescent label: DsRed
How it was run: as §1

Row | Compound | normalized GFP fluorescence [1] | normalized DsRed fluorescence [2]
1 | CC1(C)O[C@@H]2[C@@H](CO[C@@]3(COS(N)(=O)=O)OC(C)(C)O[C@@H]23)O1 | 0.798 | 0.547
2 | COc1ccc2cc(CCC(C)=O)ccc2c1 | 0.292 | 0.79
3 | CCN(CCCCOC(=O)c1ccc(OC)c(OC)c1)C(C)Cc1ccc(OC)cc1 (stereo unspecified) | 0.41 | 0.559
4 | Nc1nc(=O)n([C@@H]2CS[C@H](CO)O2)cc1F [Emtricitabine] | 0.4 | 0.622
5 | Cc1ccccc1C(OCCN(C)C)c1ccccc1 (stereo unspecified) | 0.779 | 1.23
6 | CC(CN1c2ccccc2Sc2ccccc21)N(C)C (stereo unspecified) | -0.00976 | 0.917
7 | OC(CCN1CCCCC1)(c1ccccc1)C1CCCCC1 (stereo unspecified) | 0.277 | 0.789
8 | CC(C)NCC(O)COc1ccc(CC(N)=O)cc1 (stereo unspecified) | 0.323 | 0.749
9 | O=c1n(CCCN2CCN(c3cccc(Cl)c3)CC2)nc2ccccn12 | 0.187 | 1.1
10 | NC[C@H]1CC[C@H](C(=O)O)CC1 | 0.867 | 0.725
11 | CC(NCCc1ccc(O)cc1)C(O)c1ccc(O)cc1 (stereo unspecified) | 0.828 | 0.736
12 | COc1ccccc1OCC(O)CN1CCN(CC(=O)Nc2c(C)cccc2C)CC1 (stereo unspecified) | 0.863 | 0.62
13 | CC(C)NCC(O)COc1cccc2ccccc12 (stereo unspecified) | 0.142 | 1.24
14 | CN1CCC(=C2c3ccccc3C=Cc3ccccc32)CC1 | 0.0037 | 1.31
15 | C[N+](C)(C)C[C@H](O)CC(=O)[O-] [L-carnitine (Levocarnitine)] | 0.171 | 0.836
16 | C[C@H]1C[C@@H]2[C@H]([C@@H](O)C[C@@]3(C)[C@H]2CC[C@]3(O)C(=O)COC(=O)CCC(=O)O)[C@@]2(C)C=CC(=O)C=C12 | 0.634 | 0.526
17 | CCS(=O)(=O)CCn1c([N+](=O)[O-])cnc1C | 0.603 | 1.08
18 | NC(=O)N1c2ccccc2C=Cc2ccccc21 | 0.497 | 0.792
19 | COc1ccc(CNc2nc(N3CCC[C@H]3CO)ncc2C(=O)NCc2ncccn2)cc1Cl [Avanafil] | 0.53 | 0.718

Row | Compound | normalized GFP fluorescence [1] | normalized DsRed fluorescence [2]
20 | CC(C)(C)NCC(O)COc1cccc2c1CC(O)C(O)C2 (stereo unspecified) | 0.721 | 0.671
21 | CN(C)[C@@H](CCOc1cccc2ccccc12)c1ccccc1 [Dapoxetine hydrochloride (Priligy)] | -0.00645 | 1.15
22 | CC(=O)O[C@]1(C(C)=O)CC[C@H]2[C@@H]3C=C(Cl)C4=CC(=O)[C@@H]5C[C@@H]5[C@]4(C)[C@H]3CC[C@@]21C | 0.239 | 0.593
23 | O=C(NCC1CCCCN1)c1cc(OCC(F)(F)F)ccc1OCC(F)(F)F (stereo unspecified) | 0.508 | 0.624
24 | CCCCCCNC(=O)n1cc(F)c(=O)[nH]c1=O [Carmofur] | 0.605 | 0.452
25 | N[C@@H](Cc1cc(I)c(Oc2cc(I)c(O)c(I)c2)c(I)c1)C(=O)O | 0.297 | 0.575
26 | CCc1cn([C@H]2C[C@H](O)[C@@H](CO)O2)c(=O)[nH]c1=O | 0.343 | 0.714
27 | CCCN(CCC)CCc1cccc2c1CC(=O)N2 | 0.224 | 1.03
28 | Nc1ccn([C@H]2CC[C@@H](CO)O2)c(=O)n1 | 0.265 | 0.779
29 | CN(c1nccc(=O)[nH]1)C1CCN(c2nc3ccccc3n2Cc2ccc(F)cc2)CC1 [Mizolastine (Mizollen)] | 0.387 | 0.462
30 | CC(=O)OCC(=O)[C@@]1(OC(C)=O)[C@@H](C)C[C@H]2[C@@H]3C[C@H](F)C4=CC(=O)C=C[C@]4(C)[C@@]3(F)[C@@H](O)C[C@@]21C | 0.256 | 1.11
31 | CN1C(CCl)Nc2cc(Cl)c(S(N)(=O)=O)cc2S1(=O)=O (stereo unspecified) [Methyclothiazide] | 0.383 | 0.579
32 | Clc1ccc(C(Cn2ccnc2)OCc2c(Cl)cccc2Cl)c(Cl)c1 (stereo unspecified) [Isoconazole nitrate (Travogen)] | -0.00251 | 0.00958
33 | C=CC[N+]1([C@H]2C[C@H]3[C@@H]4CC[C@H]5C[C@H](O)[C@@H](N6CCOCC6)C[C@]5(C)[C@H]4CC[C@]3(C)[C@H]2OC(C)=O)CCCC1 | 0.279 | 0.667
34 | O=c1[nH]c(=O)n([C@H]2C[C@H](O)[C@@H](CO)O2)cc1I | 0.363 | 0.546
35 | O=C([O-])C(O)[C@H](O)[C@@H](O)[C@H](O)[C@H](O)CO.O=C([O-])C(O)[C@H](O)[C@@H](O)[C@H](O)[C@H](O)CO.[Ca+2] (stereo partly specified) | 0.35 | 0.718
36 | O=S(=O)(O)NC1CCCCC1 | 0.457 | 0.493
37 | Cc1[nH]c(=O)c(C#N)cc1-c1ccncc1 | 0.476 | 0.797
38 | CC(=O)OCC(CCn1cnc2cnc(N)nc21)COC(C)=O | 0.204 | 0.667
